# MEKK2 mut-MEK5: signal of MEK5 binding to mutant human MEKK2 PB1 domain. bead flow cytometry, Alexa488-MEK5 binding to MEKK2 mutant. percent response, % at 10 µM. 0.35% of 290,000 active. AID 1530; in the data active = percent response above about 24%, passing the limit was not always enough
# MEKK2 WT-MEK5: raises or lowers MEK5 binding to wildtype human MEKK2 PB1 domain. binding response (% of control), % at 10 µM. Q9Y2U5. 1.1% of 290,000 active. AID 1531. bead flow cytometry, Alexa488-MEK5 binding to MEKK2 WT; actives lie on both sides; in the data active = binding response below about 67% or above about 130%
# MEKK3 PB1 HTS: MEKK3-MEK5 PB1 interaction, increase or decrease; bead-based flow cytometry, Alexa488-MEK5 binding to MEKK3; actives lie on both sides; 0 = blocked by unlabeled MEK5, 100 = vehicle; Q99759; 1.4% of 290,000 active; binding response (% of control), % at 10 µM;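 active = binding response more than 3 SD above or below the average of its plate-row segment, actives on both sides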;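 note: Alexa488 bead fluorescence after subtracting the streptavidin-only scavenger bead signal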
# GRK2 aptamer HTS: inhibitors of human GRK2 displacing RNA aptamer; P25098; bead flow cytometry, FAM-aptamer displacement from GRK2; inhibition of aptamer binding, % at 10 µM; 0.59% of 330,000 active;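 active = inhibition of aptamer binding above 40%, roughly 3 SD of noise, on plates passing a quality check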;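 note: median bead fluorescence of bound FAM aptamer so fluorescent compounds give negative values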
# Target sequence (P25098 whole entry, looked up): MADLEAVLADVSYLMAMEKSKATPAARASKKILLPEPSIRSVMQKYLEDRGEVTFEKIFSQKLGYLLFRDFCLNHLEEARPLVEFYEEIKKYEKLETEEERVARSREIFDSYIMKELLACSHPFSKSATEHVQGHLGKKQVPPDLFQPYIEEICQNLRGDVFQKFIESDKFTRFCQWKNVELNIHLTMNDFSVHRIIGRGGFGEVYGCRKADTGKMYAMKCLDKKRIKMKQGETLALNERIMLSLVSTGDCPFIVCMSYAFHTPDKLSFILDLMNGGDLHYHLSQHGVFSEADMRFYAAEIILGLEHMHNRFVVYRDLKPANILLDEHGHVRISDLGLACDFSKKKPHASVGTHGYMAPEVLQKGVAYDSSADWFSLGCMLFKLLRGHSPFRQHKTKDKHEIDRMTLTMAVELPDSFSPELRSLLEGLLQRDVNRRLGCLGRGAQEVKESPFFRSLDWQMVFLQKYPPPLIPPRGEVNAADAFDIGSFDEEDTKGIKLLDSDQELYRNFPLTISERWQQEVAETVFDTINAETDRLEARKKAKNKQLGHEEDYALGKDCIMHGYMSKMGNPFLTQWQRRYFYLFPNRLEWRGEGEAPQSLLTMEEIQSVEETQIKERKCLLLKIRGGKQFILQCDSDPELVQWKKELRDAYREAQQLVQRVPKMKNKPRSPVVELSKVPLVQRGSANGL
# B2AR ag: human beta-2 adrenergic receptor agonism by FAP; AID 504454; Am2.2-beta2AR cells, FAP receptor internalization, flow cytometry; P07550; response, % (no concentration beside the values); 0.43% of 340,000 active;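 active = response above a set limit, near 3 SD of response in nonfluorescent compounds, cut at about 42% in these data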
# B2AR ag CP1: activates human beta-2 adrenergic receptor; shares compounds with B2AR ag; Am2.2-beta2AR cells, FAP surface receptor, flow cytometry; hits give low values; percent response (surface receptor), % at 10 µM; 25% of 1,100 active; AID 540358;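 active = surface receptor percent response at or below 58%, roughly 3 SD from nonfluorescent compounds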
# B2AR FAP counter: flagged in Am2.2 fluorescence counterscreen for beta-2AR agonists | shares compounds with B2AR ag | Am2.2 cells, FAP fluorogen flow cytometry; hits give low values | calls only at 10 µM | 1,100 tested, under 10 active;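 active = percent response below a set limit in fluorescence channel 1 and below 50% in channel 8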
# * hit, by the source's call; i = inactive; . = not tested or not shown. A selection: hits, their analogues and other compounds. The true share with any hit is near 2.9%.
SMILES,MEKK2 mut-MEK5,MEKK2 WT-MEK5,MEKK3 PB1 HTS,GRK2 aptamer HTS,B2AR ag,B2AR ag CP1,B2AR FAP counter
CC1(C2CC2)NC(=O)N(CC(=O)N2CCN(c3ccccc3)CC2)C1=O (configuration not stated),.,.,.,0,-12,.,.
COC(=O)[C@H](CC(C)C)N(Cc1ccccc1)S(=O)(=O)N(Cc1ccc(OC)cc1)[C@@H](CC(C)C)C(=O)OC,.,.,.,0,6,.,.
O=C(Cc1ccccc1[N+](=O)[O-])NCC(=O)c1ccc2c(c1)OCO2,.,.,.,.,-4,.,.
CCOC(=O)c1[nH]ncc1CN1CCCC(C(=O)c2ccc(OC)c(OC)c2)C1 (configuration not stated),-9,93,95,2,47*,82,i
CC(C)(C)c1ccc(-c2nnc(NC(=O)c3ccccc3)s2)cc1,-4,91,97,0,9,.,.
CCC(C)NC(=O)c1c(N)n(/N=C/c2cccnc2)c2nc3ccccc3nc12 (configuration not stated),1,104,104,2,48*,84,i
COc1ccc(CC(=O)Nc2ccc(-c3cn4ccccc4n3)cc2)cc1,5,102,103,0,93*,19*,i
COc1ccc(NC(=O)Cn2nnc(-c3ccc(CN4CCOCC4)cc3)n2)c(OC)c1,5,103,101,1,6,106,i
CSc1ccc(S(=O)(=O)N2CCC(C(=O)NCC3CCCO3)CC2)cc1 (configuration not stated),1,102,100,0,155*,108,i
COc1ccc(/C(O)=C2/C(=O)C(=O)N(CCN3CCNCC3)C2c2cccc([N+](=O)[O-])c2)cc1 (configuration not stated),6,109,104,5,-5,.,.
Cc1nn(CC(=O)NCCCN2CCCC2=O)c(C)c1[N+](=O)[O-],.,.,.,0,.,.,.
O=C(CN1C(=O)NC2(CCCC2)C1=O)N1CCN(c2ccc(C(F)(F)F)cc2[N+](=O)[O-])CC1,.,.,.,.,-8,.,.
Cc1noc(C)c1S(=O)(=O)N1CCCC(C(=O)N2CCC(C)CC2)C1 (configuration not stated),5,109,104,2,49*,120,i
Cc1nc2ccc(Cl)cc2c(-c2ccccc2Cl)c1CC(=O)O,-2,99,95,0,46*,93,i
CCC1CCCCN1CC(=O)Nc1cc(C)nn1-c1nc(C)cc(C)n1 (configuration not stated),10,109,109,0,-13,123,i
Cc1ccc(S(=O)(=O)N2CCCC2C(=O)NCCc2nc3ccccc3[nH]2)cc1 (configuration not stated),4,103,112,2,50*,117,i
Oc1ccccc1Nc1nc(NCc2ccco2)c2ccccc2n1,15,117,103,3,51*,23*,i
O=Cc1cccn1Cc1ccccc1[N+](=O)[O-],-1,101,98,4,11,.,.
COc1ccccc1-c1cc(C(F)(F)F)nc(S(=O)(=O)CCCC(=O)Nc2cc(C)on2)n1,-1,96,96,0,32,.,.
O=c1oc2cc(O)c(Cl)cc2c2ccccc12,0,105,104,1,1,.,.
Cc1cccc(NC(=O)c2cc(-c3cccnc3)nc3c(C)cccc23)n1,-3,99,99,0,75*,129,i
O=C(O)c1ccc(-n2c(=O)c3ccccc3c3ccccc3c2=O)cc1,-7,99,99,4,-6,.,.
CCOC(=O)C(C)Sc1nc(=O)n2ccccc2n1 (configuration not stated),-6,98,103,0,4,.,.
OC(CNCc1cccc(Br)c1)c1ccccc1 (configuration not stated),-1,105,107,1,-2,120,i
N=c1n(CC(=O)c2ccc([N+](=O)[O-])cc2)c2ccccc2n1Cc1ccccc1,30,127,110,1,98*,40*,i
SMILES,MEKK2 mut-MEK5,MEKK2 WT-MEK5,MEKK3 PB1 HTS,GRK2 aptamer HTS,B2AR ag,B2AR ag CP1,B2AR FAP counter
Cc1ccc2c(c1)C(=O)C(=O)N2CCCOc1ccccc1C,-12,83,91,1,42*,91,i
COC(=O)c1ccccc1NC(=O)Cn1nnc(-c2ccc(OC)cc2)n1,5,93,108,0,-12,94,i
CCCOc1ccc(-c2nnn(CC(=O)Nc3cccc(C(=O)OC)c3)n2)cc1,-2,110,112,2,-9,110,i
COc1ccccc1-c1csc(-n2ncc(C#N)c2N)n1,-18,70,85,0,84*,73,i
Cc1coc2c1C(=O)C(=O)c1c-2ccc2c1CCCC2(C)C,0,99,96,7,7,.,.
CCN1CCN(c2ccc(S(=O)(=O)N3CCCCC3)cc2NC(=O)c2cc3ccccc3o2)CC1,.,.,.,0,48*,115,i
CCOC(=O)C1CCN(S(=O)(=O)c2ccc3c(c2)NC(=O)C(C)S3)CC1 (configuration not stated),6,106,105,2,14,.,.
CC1(C)Cc2cccc(OCC(=O)Nc3cc(S(C)(=O)=O)ccc3Cl)c2O1,.,.,.,11,4,.,.
CCOC(=O)c1ccc(NC(=O)Cn2nnc(-c3ccccc3C)n2)cc1,9,113,105,0,-6,121,i
CCC(=O)NC(c1cccs1)c1ccc2cccnc2c1O (configuration not stated),4,98,101,0,3,105,i
Cc1ccc(OCc2cc(C(=O)NC3CCc4ccccc43)no2)cn1 (configuration not stated),3,99,102,0,-3,122,i
COc1ccc(N(C)C(=O)C2CCN(S(=O)(=O)c3cccc4nonc34)CC2)cc1,-1,100,100,0,-7,.,.
COc1ccc(F)c(CN2CCC(n3nccc3NC(=O)C3CCOC3)CC2)c1 (configuration not stated),8,103,99,4,-2,.,.
Cn1c(=O)[nH]c(=O)c2c1nc(SCCN1CCOCC1)n2CCCc1ccccc1,8,108,105,1,3,.,.
Cc1ccc(OCc2cc(C(=O)NCc3cc(F)ccc3C)no2)cn1,0,100,101,.,-11,75,i
Cc1ccc(C(=O)Nc2ccc(O)cc2C(=O)O)cc1C,1,98,99,0,14,107,i

# From PubChem BioAssay
